Reference: PubChem BioAssay AID818 (SRMLSC, 2007)
The whole screen tested about 140,000 compounds, of which about 2,100 (1.5%) were called active. The sample holds actives, similar compounds and a random draw of the others, so the mix is not that of the screen.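 The calls were made as follows: active = viability at or under a set limit, the compound median less 4 SD (cut at about 6% in these data); inactive = the rest.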

test: primary screen for growth suppressors in beta-catenin knockout HCT116 cells (colon tumor, human) (AID 818); settings: CellTiter-Glo, 60 h, at 10 µM, hits give low values;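 also: 0% = Hyamine 1622 control at 20 µM and 100% = untreated cell control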

Compound	viability
CCc1cccc(C)c1NC(=O)COC(=O)Cc1ccsc1	80.8% (inactive)
Cc1ccc(-n2c(SCC(=O)N/N=C/C=C/c3ccccc3[N+](=O)[O-])nc3ccccc3c2=O)cc1	83.5% (inactive)
Cn1ncc2c(NNC(=O)Cc3cccc4ccccc34)ncnc21	86.8% (inactive)
Cc1ccc(/C=N\n2c(-c3ccccc3)n[nH]c2=S)s1	94.7% (inactive)
C=CCNC(=O)/C=C/c1ccc(C(C)C)cc1	90.7% (inactive)
COc1ccccc1N1CCN(C(=O)C(=O)N/N=C/c2ccccc2F)CC1	104% (inactive)
O=C(COc1ccc(/C=N/NC(=O)c2ccc(O)cc2)cc1)Nc1ccc([N+](=O)[O-])cc1	64.3% (inactive)
CCC(C)N1C(=O)S/C(=C/c2ccc(Sc3nc4ccccc4[nH]3)o2)C1=O (stereo unspecified)	4.08% (active)
CN(C)S(=O)(=O)c1cccc(NC(=S)N/N=C/C(=O)c2ccccc2)c1	6.06% (active)
Cc1cc(C)c(C#N)c(SCC(=O)NN2CC(=O)N(c3ccccc3F)CC2=O)n1	99.8% (inactive)
Cc1ccc2c(CC(=O)NCc3cccs3)coc2c1	102% (inactive)
N=c1c2c(-c3ccccc3)c(-c3ccccc3)n(Cc3ccccc3)c2ncn1CCCO	1.54% (active)
N#C/C(=C\C1=C(N2CCOCC2)C(=C\c2ccccc2)/CC1)C(=O)Nc1ccccc1F	65.8% (inactive)
Cc1nc(NCCN)c(C#N)c2c1COC(C)(C)C2	94.1% (inactive)
CCn1ncc(CNC(=O)C2(C)CC2(Br)Br)c1C (stereo unspecified)	94.3% (inactive)
c1ccc2c(c1)CSc1sccc1C2=C1CCNCC1	3.31% (active)
Cc1cc(/C=C2\SC(=Nc3ccc(N4CCOCC4)cc3)N(C)C2=O)c(C)n1-c1cccnc1	54.8% (inactive)
NS(=O)(=O)c1ccc(NC(=O)COC(=O)C2(c3ccc(F)cc3)CCCC2)cc1	82.7% (inactive)
COC(=O)CN1C(=O)C(O)=C(C(C)=O)C1c1ccc([N+](=O)[O-])cc1 (stereo unspecified)	86.9% (inactive)
Cc1cc2oc(=O)cc(CN3CCN(S(=O)(=O)c4cccs4)CC3)c2cc1C(C)C	76.9% (inactive)
CSCCC(NC(=O)COc1ccccc1)C(=O)Nc1ccc(C)cc1 (stereo unspecified)	99.2% (inactive)
c1ccc(C2CNCc3c2ccc2ccccc32)cc1 (stereo unspecified)	11.3% (inactive)
N=c1c2c(-c3ccccc3)c(-c3ccccc3)oc2ncn1Cc1ccco1	59.7% (inactive)
CC1=CC(C)(C)Nc2ccc(OC(=O)CN3C(=O)C4CCCCC4C3=O)cc21 (stereo unspecified)	0.52% (active)
O=C(NC1CCN(Cc2ccccc2)CC1)c1c(F)cccc1F	93.9% (inactive)
CC(C)n1c(C(O)c2ccccc2)nc2ccccc21 (stereo unspecified)	110% (inactive)
